# Values joined by “and” are separate entries in the source; they are usually repeats but may differ in a detail not shown here. Equal entries are not always repeated. Over roughly 1,700 compounds, “fraction of GFP-LC3-positive cells (≥5 vesicles/cell)” has its median near 0.43; the highest 2% begin near 0.81. The sample holds the highest values, similar compounds and a random draw of the others, so the mix is not that of the screen.
# System: CbCln3 Δex7/8/Δex7/8 GFP-LC3 cerebellar neuronal cells
# Test: fraction of GFP-LC3-positive cells (≥5 vesicles/cell); higher = more autophagosome accumulation
# Outline: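 In 384-well plates at 2 × 10^3 cells per well, GFP-LC3-expressing wild-type or mutant CbCln3 cerebellar cells took ~50 nL of compound in DMSO by pin transfer, in duplicate, for 24 h at 33 °C. Staining with Hoechst 33342 and LysoTracker Red over the final 30 min preceded fixation in 3.2% PFA and imaging of three fields per well at 10×. CellProfiler then counted GFP-LC3 vesicles in each cell, and out-of-focus images were dropped before the fraction of cells with 5 or more vesicles was averaged over duplicates.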
row,SMILES,fraction of GFP-LC3-positive cells
1,CC(=O)N[C@@H](CC(C)C)C(=O)O [N-Acetyl-L-leucine],0.38
2,COc1ccc2c(c1)c(CC(=O)OCC(=O)O)c(C)n2C(=O)c1ccc(Cl)cc1 [Acemetacin],0.361
3,CNc1ncnc2c1ncn2[C@@H]1O[C@H](CO)[C@@H](O)[C@H]1O [N6-methyladenosine],0.417
4,COc1ccc(CC(N)C(=O)N[C@H]2[C@@H](O)[C@H](n3cnc4c(N(C)C)ncnc43)O[C@@H]2CO)cc1 (some centres undefined) [puromycin],0.782
5,COc1ccc(C[C@H](N)C(=O)N[C@H]2[C@@H](O)[C@H](n3cnc4c(N(C)C)ncnc43)O[C@@H]2CO)cc1.Cl.Cl [Puromycin dihydrochloride],0.937
6,CCN(CC)CCCC(C)Nc1ccnc2cc(Cl)ccc12.O=P(O)(O)O.O=P(O)(O)O (centres undefined) [Chloroquine diphosphate],0.518
7,CCN(CC)Cc1cc(Nc2ccnc3cc(Cl)ccc23)ccc1O.Cl.Cl.O.O [Amodiaquin dihydrochloride dihydrate],0.513
8,CCN(CC)CCCC(C)Nc1c2ccc(Cl)cc2nc2ccc(OC)cc12.Cl.Cl.O.O (centres undefined) [Quinacrine dihydrochloride dihydrate],0.866
9,NC1CONC1=O (stereo in doubt) [(S)-(-)-Cycloserine],0.414
10,CNC(C)CCC=C(C)C.CNC(C)CCC=C(C)C.O=C(O)C(O)C(O)C(O)C(O)C(=O)O (centres undefined) [Isometheptene mucate],0.479
11,Cc1c(N(C)C)c(=O)n(-c2ccccc2)n1C [Amidopyrine],0.504
12,COc1ccc2cc1Oc1ccc(cc1)C[C@H]1c3cc(c(OC)cc3CCN1C)Oc1c(OC)c(OC)cc3c1[C@H](C2)N(C)CC3,0.746
13,COc1cc2c3cc1Oc1c(OC)c(OC)cc4c1[C@@H](Cc1ccc(OC(=O)c5ccc([N+](=O)[O-])cc5)c(c1)Oc1ccc(cc1)C[C@@H]3N(C)CC2)N(C)CC4 [E6 berbamine],0.834
14,COc1ccc2cc1Oc1ccc(cc1)C[C@H]1c3cc(c(OC)cc3CCN1C)Oc1c(OC)c(OC)cc3c1[C@H](C2)N(C)CC3 [Tetrandrine],0.679
15,CNCCc1ccccn1.CS(=O)(=O)O.CS(=O)(=O)O [Betahistine mesylate],0.488
16,CN(C)CCN(Cc1ccc(Cl)cc1)c1ccccn1.Cl [Chloropyramine hydrochloride],0.566
17,c1ccc(CN(CCN(Cc2ccccn2)Cc2ccccn2)Cc2ccccn2)nc1,0.952
18,CCc1cccc2c3c([nH]c12)C(CC)(CC(=O)O)OCC3 (centres undefined) [Etodolac],0.495
19,CCc1cc(Cl)c(OC)c(C(=O)NC[C@@H]2CCCN2CC)c1O.Cl [S(-)Eticlopride hydrochloride],0.341
20,C[C@]1(Cn2ccnn2)[C@H](C(=O)O)N2C(=O)C[C@H]2S1(=O)=O [Tazobactam],0.531
21,CCCCCCCCCCCCCCC[C@@H](O)[C@@H](N)CO,0.515
22,CCCCCCCCCCCCCCC[C@@H](O)[C@@H](N)CO [Dihydrosphingosine],0.348
23,C[C@]12C=CC(=O)C=C1CC[C@@H]1[C@@H]2C(=O)C[C@@]2(C)[C@H]1CC[C@]2(O)C(=O)CO [Prednisone],0.49

row,SMILES,fraction of GFP-LC3-positive cells
1,CCCC[C@@H](C)/C=C(C)/C=C(\C)C(=O)NC1=C[C@@](O)(/C=C/C=C/C=C/C(=O)NC2=C(O)CCC2=O)[C@@H]2O[C@@H]2C1=O [manumycin A],0.917
2,CC(C)NC[C@H](O)COc1cccc2ccccc12.Cl [(S)-propranolol hydrochloride],0.275
3,COc1cc(C(=O)OCCCN2CCCN(CCCOC(=O)c3cc(OC)c(OC)c(OC)c3)CC2)cc(OC)c1OC.Cl.Cl [Dilazep dihydrochloride],0.699
4,COc1cc(/C=C/C(=O)N2CCC=CC2=O)cc(OC)c1OC [Piperlongumine],0.901
5,COC(=O)[C@H]1[C@H]2C[C@@H]3c4[nH]c5cc(OC)ccc5c4CCN3C[C@H]2C[C@@H](OC(=O)/C=C/c2cc(OC)c(OC)c(OC)c2)[C@@H]1OC [Rescinnamin],0.292
6,CN(C)CCC(c1ccccc1)c1ccccn1.O=C(O)/C=C\C(=O)O (centres undefined) [Pheniramine maleate],0.47
7,COc1cc(-c2ccc(=O)[nH]n2)ccc1OC(F)F [zardaverine],0.33
8,CCCCCCCC/C=C/CCCCCCCCCC(=O)O [5561-99-9 11(Z)-Eicosenoic acid],0.401
9,CCCCCCCC/C=C/CCCCCCCCCC(=O)O [11(E)-Eicosenoic acid],0.25
10,Cl.Cl.OCCN1CCN(CC/C=C2/c3ccccc3Sc3ccc(C(F)(F)F)cc32)CC1 [Flupentixol dihydrochloride cis-(Z)],0.291
11,CCCCC/C=C\C[C@@H](O)/C=C/C=C\CCC(=O)O [Tetranor-12(R)-HETE],0.513
12,CC(C)NCC(O)COc1cccc2ccccc12.Cl (stereo in doubt) [(R)-Propranolol hydrochloride],0.486
13,C[C@@H]1C/C=C/C=C/C=C/C=C/[C@H](O[C@@H]2O[C@H](C)[C@@H](O)[C@H](N)[C@@H]2O)C[C@@H]2O[C@](O)(C[C@@H](O)C[C@H]3OC3/C=C/C(=O)O1)C[C@H](O)[C@H]2C(=O)O (some centres undefined) [Natamycin],0.298
14,NS(=O)(=O)c1cc(C(=O)O)c(NCc2ccco2)cc1Cl [Furosemide],0.511
15,CCC(C)[C@H](NS(=O)(=O)c1cccc2ccccc12)C(=O)N[C@H](C=O)Cc1c[nH]c2ccccc12 (some centres undefined),0.69 and 0.692
16,CCN[C@H]1C[C@H](C)S(=O)(=O)c2sc(S(N)(=O)=O)cc21.Cl [Dorzolamide hydrochloride],0.432
17,C=C1c2c(Cl)ccc(O)c2C(=O)C2=C(O)[C@]3(O)C(=O)C(C(N)=O)=C(O)[C@@H](N(C)C)[C@@H]3[C@@H](O)C12.O=C(O)c1cc(S(=O)(=O)O)ccc1O (some centres undefined) [Meclocycline sulfosalicylate],0.345
18,CCc1cc(C(N)=S)ccn1 [Ethionamide],0.393
19,O=C(CCNNC(=O)c1ccncc1)NCc1ccccc1 [Nialamide],0.406
20,Clc1cccc(Nc2nnc(-c3ccccc3)c3ccccc23)c1,0.522
21,CC[C@H](C)C(=O)O[C@H]1C[C@@H](C)C=C2C=C[C@H](C)[C@H](CC[C@@H]3C[C@@H](O)CC(=O)O3)[C@H]21 [Lovastatin],0.0901
22,C=CC(N)CCC(=O)O (centres undefined) [Vigabatrin],0.474
23,O=C(O)CCCC[C@@H]1SC[C@@H]2NC(=O)N[C@@H]21 [Biotin],0.393

row,SMILES,fraction of GFP-LC3-positive cells
1,CCN(CC)CCOCCOC(=O)C1(c2ccccc2)CCCC1.O=C(O)CC(O)(CC(=O)O)C(=O)O [Carbetapentane citrate],0.469
2,NS(=O)(=O)c1cc(C(=O)O)cc(N2CCCC2)c1Oc1ccccc1 [Piretanide],0.344
3,CC(C(=O)O)c1ccc(C(=O)c2ccccc2)s1 (centres undefined) [Tiaprofenic acid],0.467
4,CN(C(Cc1ccc(OS(=O)(=O)c2cccc3cnccc23)cc1)C(=O)N1CCN(c2ccccc2)CC1)S(=O)(=O)c1cccc2cnccc12 (centres undefined),0.324 and 0.255
5,CCCCCCCCCCCCCCCCCCOC[C@@H](O)COP(=O)([O-])OCC[N+](C)(C)C,0.362
6,Cc1cc2cc3c(C)cc(=O)oc3c(C)c2o1 [Trioxsalen],0.357
7,COc1cc(C)nc(-n2nc(C)cc2OC)n1 [Epirizole],0.324
8,C[N+]1(CCCCC[N+]2(C)CCCC2)CCCC1.O=C([O-])[C@H](O)[C@@H](O)C(=O)O.O=C([O-])[C@H](O)[C@@H](O)C(=O)O [Pentolinium bitartrate],0.493
9,COC(=O)C1=C(C)NC(C)=C(C(=O)OCCN(C)Cc2ccccc2)C1c1cccc([N+](=O)[O-])c1 (centres undefined) [Nicardipine],0.146
10,Nc1ncnc2c1ncn2C1O[C@H](CO)[C@@H](O)[C@@H]1O (some centres undefined) [Vidarabine],0.406
11,Nc1nc(S)c2ncn([C@@H]3O[C@H](CO)[C@@H](O)[C@H]3O)c2n1 [Thioguanosine],0.576
12,Nc1ncn(C2O[C@H](CO)[C@@H](O)[C@H]2O)c(=O)n1 (some centres undefined) [Azacytidine-5],0.861
13,Nc1ccc(S(=O)(=O)Nc2ncccn2)cc1 [Sulfadiazine],0.438
14,C=C1CC[C@H](O)C/C1=C/C=C1\CCC[C@]2(C)[C@@H]([C@H](C)CCCC(C)C)CC[C@@H]12 [Cholecalciferol],0.281
15,Oc1cc(O)c2c(c1)O[C@H](c1ccc(O)c(O)c1)[C@@H](O)C2 [Epicatechin-(-)],0.438
16,NS(=O)(=O)c1cc2c(cc1C(F)(F)F)NCNS2(=O)=O [Hydroflumethiazide],0.451
17,C[C@@H](O)CCC[C@H](O)/C=C/[C@@H]1[C@@H](C/C=C\CCCC(=O)O)[C@@H](O)C[C@H]1O [19(R)-Hydroxy-prostaglandin F2a],0.532
18,O=C(NCCNCC(O)COc1ccc(O)cc1)N1CCOCC1.O=C(NCCNCC(O)COc1ccc(O)cc1)N1CCOCC1.O=C(O)/C=C/C(=O)O (centres undefined) [Xamoterol hemifumarate],0.32
19,COc1cc([C@@H]2c3cc4c(cc3[C@@H](OC3OC5COC(C)OC5C(O)C3O)[C@H]3COC(=O)[C@H]23)OCO4)cc(OC)c1O (some centres undefined) [etoposide],0.664
20,Cc1cccc(C)c1NC(=O)C(C)N.Cl (centres undefined) [Tocainide hydrochloride],0.504
21,Cl.c1ccc(CC2=NCCN2)cc1 [Tolazoline hydrochloride],0.508
22,C=CC(=O)c1ccc2ccccc2c1,0.499
23,NC[C@H]1CC[C@H](C(=O)O)CC1 [Tranexamic acid],0.53
